{"source": "the supplement of paper PMC4894684", "note": "Structures can show the parent of a compound that is named as a salt. ± gives the standard deviation of the averaged measurements."}
{"test_system": "Toxoplasma gondii RH (in HFF)", "assay": "parasite growth relative to the screen mean (all compounds = 100%); higher = less inhibition of parasite growth", "details": "5 µM; 72 h; oxygen 21 %", "outline": "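RH β-Gal–GFP Toxoplasma at MOI 1:5 was used to infect confluent human foreskin fibroblasts in 96-well plates within 2 h of pin-transferring compounds to 5 µM final. After 72 h at 21% O2, parasite number was determined by CPRG β-Gal assay against standard curves on the same plate. Growth is relative to the screen mean and averaged over two screens, with all compounds = 100%.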", "units": {"parasite growth": "%"}}
{"smiles": "CC[C@H](CO)Nc1nc(Nc2cccc(-c3ccccn3)c2)c2ncn(C(C)C)c2n1", "note": "[(R)-DRF053 dihydrochloride]", "parasite growth": "32.4 ± 16"}
{"smiles": "Cn1cnnc1Sc1c([N+](=O)[O-])ncn1C", "parasite growth": "131 ± 11"}
{"smiles": "O=C(O)C1=CCCN(CCON=C(c2ccccc2)c2ccccc2)C1", "parasite growth": "159 ± 9.8"}
{"smiles": "Cc1nc2c(c(=O)[nH]1)CSCC2", "parasite growth": "122 ± 32"}
{"smiles": "CCc1c2c(nc3ccc(O)cc13)-c1cc3c(c(=O)n1C2)COC(=O)[C@]3(O)CC", "parasite growth": "110.2 ± 0.25"}
{"smiles": "COc1ccc(CC(C)NCC(O)c2ccc(O)c(NC=O)c2)cc1", "note": "(stereo not given) [Formoterol hemifumarate]", "parasite growth": "126 ± 5.6"}
{"smiles": "c1ccc(C(NCc2cccnc2)(c2ccccc2)c2ccccc2)cc1", "parasite growth": "48.8 ± 13"}
{"smiles": "Cn1cnc2c(NCc3ccccc3)nc(NCCO)nc21", "note": "[Olomoucine]", "parasite growth": "127 ± 7.9"}
{"smiles": "COc1cc2ncnc(Nc3ccc(F)c(Cl)c3)c2cc1OCCCN1CCOCC1", "note": "[Iressa]", "parasite growth": "99 ± 20"}
{"smiles": "Clc1cccc(Nc2nnc(-c3ccccc3)c3ccccc23)c1", "parasite growth": "143.2 ± 1.4"}
{"smiles": "Cc1cc(C)c(S(=O)(=O)Nc2cccc(C(F)(F)F)c2)c(C)c1", "parasite growth": "169 ± 30"}
{"smiles": "C#CCN1C(C)=C(C(=O)OC)C(c2cccc([N+](=O)[O-])c2)C(C(=O)OCC)=C1C", "note": "(stereo not given)", "parasite growth": "157 ± 2.2"}
{"smiles": "N[C@@H](CC(=O)Nc1ccc(Oc2cc(F)c(F)cc2Br)cc1)C(=O)O", "parasite growth": "149.3 ± 0.68"}
{"smiles": "OC(CNCC(O)C1CCc2cc(F)ccc2O1)C1CCc2cc(F)ccc2O1", "note": "(stereo not given) [Nebivolol hydrochloride]", "parasite growth": "46 ± 23"}
{"smiles": "C=C1/C(=C\\C=C2/CCC[C@]3(C)[C@@H]([C@H](C)/C=C/[C@@H](O)C4CC4)CC[C@@H]23)C[C@@H](O)C[C@@H]1O", "note": "[Calcipotriol]", "parasite growth": "81.2 ± 8.2"}
